{"source": "PubChem BioAssay AID1159580", "about": "(chemical genetic matrix, 2015)", "experiment": "chemical genetic growth profiling, strain panel (AID 1159580);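 further: tested at 20 µM; growth read once vehicle control cultures reached saturation at 30 °C; 1 = growth at the plate median or of vehicle wells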", "conditions": "S. cerevisiae deletion strains, growth OD", "key": {"[1]": {"conditions": "locus YDL101C, strain DUN1, stronger effect = lower value"}, "[2]": {"conditions": "locus YHR030C, strain SLT2, stronger effect = lower value"}}, "note": "Screen size: about 5,500 compounds; about 2,000 (36%) were called active. Roughly 18% stayed inconclusive and do not appear here. The list shows a part of the results. Unmarked numbers belong to inactive results. No stated cut-off is given here; in the data, active means normalized growth mostly below about 0.91 (no sharp cut-off); inconclusive means no clear call, values can overlap the other calls; inactive means mostly above about 0.92."}
{"smiles": "Cc1nn(-c2ccccc2)nc1C(=O)NC(=O)N1CCCC1", "values": [{"measurement": "normalized growth", "setting": "locus YAL013W, strain DEP1, stronger effect = lower value", "result": 0.992}, {"measurement": "normalized growth", "setting": "locus YBR229C, strain ROT2, stronger effect = lower value", "result": 0.983}, {"measurement": "normalized growth", "setting": "[1]", "result": 0.949}, {"measurement": "normalized growth", "setting": "locus YDL134C, strain PPH21, stronger effect = lower value", "result": 1.01}, {"measurement": "normalized growth", "setting": "locus YDR150W, strain NUM1, stronger effect = lower value", "result": 0.871}, {"measurement": "normalized growth", "setting": "locus YEL061C, strain CIN8, stronger effect = lower value", "result": 1.02}, {"measurement": "normalized growth", "setting": "locus YGR078C, strain PAC10, stronger effect = lower value", "result": 0.964}, {"measurement": "normalized growth", "setting": "[2]", "result": 0.94}, {"measurement": "normalized growth", "setting": "locus YHR087W, strain rtc3, stronger effect = lower value", "result": 1.03}, {"measurement": "normalized growth", "setting": "locus YJR043C, strain POL32, stronger effect = lower value", "result": 0.977}, {"measurement": "normalized growth", "setting": "locus YJR075W, strain HOC1, stronger effect = lower value", "result": 0.995}, {"measurement": "normalized growth", "setting": "locus YLR039C, strain RIC1, stronger effect = lower value", "result": 0.998}, {"measurement": "normalized growth", "setting": "locus YLR058C, strain SHM2 (second series), stronger effect = lower value", "result": 0.997}, {"measurement": "normalized growth", "setting": "locus YLR085C, strain ARP6, stronger effect = lower value", "result": 1.02}, {"measurement": "normalized growth", "setting": "locus YLR262C, strain YPT6, stronger effect = lower value", "result": 1.02}, {"measurement": "normalized growth", "setting": "locus YML094W, strain GIM5, stronger effect = lower value", "result": 1.02}, {"measurement": "normalized growth", "setting": "locus YMR219W, strain ESC1, stronger effect = lower value", "result": 0.997}, {"measurement": "normalized growth", "setting": "locus YMR263W, strain SAP30, stronger effect = lower value", "result": 0.987}, {"measurement": "normalized growth", "setting": "locus YMR307W, strain GAS1, stronger effect = lower value", "result": 0.927}, {"measurement": "normalized growth", "setting": "locus YNL128W, strain TEP1, stronger effect = lower value", "result": 0.991}, {"measurement": "normalized growth", "setting": "locus YNL153C, strain GIM3, stronger effect = lower value", "result": 0.986}, {"measurement": "normalized growth", "setting": "locus YNL298W, strain CLA4 (second series), stronger effect = lower value", "result": 1.01}, {"measurement": "normalized growth", "setting": "locus YNL322C, strain KRE1, stronger effect = lower value", "result": 0.995}, {"measurement": "normalized growth", "setting": "locus YNR030W, strain Alg12, stronger effect = lower value", "result": 1}, {"measurement": "normalized growth", "setting": "locus YOL006C, strain TOP1, stronger effect = lower value", "result": 0.955}, {"measurement": "normalized growth", "setting": "locus YPL055C, strain LGE1, stronger effect = lower value", "result": 1}, {"measurement": "normalized growth", "setting": "locus YPL241C, strain CIN2, stronger effect = lower value", "result": 0.965}, {"measurement": "normalized growth", "setting": "locus YPR135W, strain CTF4, stronger effect = lower value", "result": 0.949}]}
{"smiles": "Cc1c(C(=O)N2CCCCC2)cc(-c2ccccc2)n1-c1ccccc1", "values": [{"measurement": "normalized growth", "setting": "locus YAR019C, strain CDC15, stronger effect = lower value", "result": 0.964}, {"measurement": "normalized growth", "setting": "locus YBL105C, strain PKC1, stronger effect = lower value", "result": 0.975}, {"measurement": "normalized growth", "setting": "locus YBR135W, strain CKS1, stronger effect = lower value", "result": 0.969}, {"measurement": "normalized growth", "setting": "locus YBR136W, strain MEC1, stronger effect = lower value", "result": 0.969}, {"measurement": "normalized growth", "setting": "locus YBR160W, strain CDC28, stronger effect = lower value", "result": 0.959}, {"measurement": "normalized growth", "setting": "locus YDL017W, strain CDC7, stronger effect = lower value", "result": 0.973}, {"measurement": "normalized growth", "setting": "locus YDL028C, strain MPS1, stronger effect = lower value", "result": 0.946}, {"measurement": "normalized growth", "setting": "[1]", "result": 0.969}, {"measurement": "normalized growth", "setting": "locus YDL108W, strain KIN28, stronger effect = lower value", "result": 0.968}, {"measurement": "normalized growth", "setting": "locus YDL132W, strain cdc53, stronger effect = lower value", "result": 0.973}, {"measurement": "normalized growth", "setting": "locus YDL214C, strain PRR2, stronger effect = lower value", "result": 0.908}, {"measurement": "normalized growth", "setting": "locus YDR052C, strain DBF4, stronger effect = lower value", "result": 0.983}, {"measurement": "normalized growth", "setting": "locus YDR054C, strain cdc34, stronger effect = lower value", "result": 0.968}, {"measurement": "normalized growth", "setting": "locus YDR226W, strain ADK1, stronger effect = lower value", "result": 0.962}, {"measurement": "normalized growth", "setting": "locus YDR477W, strain SNF1, stronger effect = lower value", "result": 0.908}, {"measurement": "normalized growth", "setting": "locus YER123W, strain YCK3, stronger effect = lower value", "result": 0.896}, {"measurement": "normalized growth", "setting": "locus YER133W, strain GLC7, stronger effect = lower value", "result": 0.924}, {"measurement": "normalized growth", "setting": "locus YFL009W, strain cdc4, stronger effect = lower value", "result": 0.952}, {"measurement": "normalized growth", "setting": "locus YFL029C, strain CAK1, stronger effect = lower value", "result": 0.967}, {"measurement": "normalized growth", "setting": "locus YFR003C, strain YPI1, stronger effect = lower value", "result": 0.976}, {"measurement": "normalized growth", "setting": "locus YFR019W, strain FAB1, stronger effect = lower value", "result": 0.944}, {"measurement": "normalized growth", "setting": "locus YFR028C, strain CDC14, stronger effect = lower value", "result": 0.968}, {"measurement": "normalized growth", "setting": "locus YGR040W, strain KSS1, stronger effect = lower value", "result": 0.897}, {"measurement": "normalized growth", "setting": "locus YGR052W, strain FMP48, stronger effect = lower value", "result": 0.947}, {"measurement": "normalized growth", "setting": "locus YGR092W, strain DBF2, stronger effect = lower value", "result": 0.855}, {"measurement": "normalized growth", "setting": "[2]", "result": "0.676 (active)"}, {"measurement": "normalized growth", "setting": "locus YHR079C, strain IRE1, stronger effect = lower value", "result": 0.822}, {"measurement": "normalized growth", "setting": "locus YHR082C, strain KSP1, stronger effect = lower value", "result": 0.901}, {"measurement": "normalized growth", "setting": "locus YHR205W, strain SCH9, stronger effect = lower value", "result": 0.828}, {"measurement": "normalized growth", "setting": "locus YIL147C, strain SLN1, stronger effect = lower value", "result": 0.951}, {"measurement": "normalized growth", "setting": "locus YJL095W, strain BCK1, stronger effect = lower value", "result": 0.837}, {"measurement": "normalized growth", "setting": "locus YJL128C, strain PBS2, stronger effect = lower value", "result": 0.922}, {"measurement": "normalized growth", "setting": "locus YJL157C, strain FAR1, stronger effect = lower value", "result": 0.933}, {"measurement": "normalized growth", "setting": "locus YJR016C, strain ILV3, stronger effect = lower value", "result": 0.975}, {"measurement": "normalized growth", "setting": "locus YJR066W, strain TOR1 (second series), stronger effect = lower value", "result": 0.912}, {"measurement": "normalized growth", "setting": "locus YJR066W, strain TOR1, stronger effect = lower value", "result": 0.843}, {"measurement": "normalized growth", "setting": "locus YKL048C, strain ELM1, stronger effect = lower value", "result": 0.928}, {"measurement": "normalized growth", "setting": "locus YKL067W, strain YNK1, stronger effect = lower value", "result": 0.916}, {"measurement": "normalized growth", "setting": "locus YKL101W, strain HSL1, stronger effect = lower value", "result": 0.884}, {"measurement": "normalized growth", "setting": "locus YKL193C, strain SDS22, stronger effect = lower value", "result": 0.969}, {"measurement": "normalized growth", "setting": "locus YKL203C, strain TOR2, stronger effect = lower value", "result": 0.981}, {"measurement": "normalized growth", "setting": "locus YLR113W, strain HOG1, stronger effect = lower value", "result": "0.787 (active)"}, {"measurement": "normalized growth", "setting": "locus YLR133W, strain CKI1, stronger effect = lower value", "result": 0.921}, {"measurement": "normalized growth", "setting": "locus YLR403W, strain SFP1, stronger effect = lower value", "result": 0.905}, {"measurement": "normalized growth", "setting": "locus YML070W, strain DAK1, stronger effect = lower value", "result": 0.898}, {"measurement": "normalized growth", "setting": "locus YMR001C, strain CDC5, stronger effect = lower value", "result": 0.944}, {"measurement": "normalized growth", "setting": "locus YMR205C, strain PFK2 (second series), stronger effect = lower value", "result": 0.934}, {"measurement": "normalized growth", "setting": "locus YMR277W, strain FCP1, stronger effect = lower value", "result": 0.943}, {"measurement": "normalized growth", "setting": "locus YNL006W, strain LST8, stronger effect = lower value", "result": 0.965}, {"measurement": "normalized growth", "setting": "locus YNL020C, strain ARK1, stronger effect = lower value", "result": 0.921}, {"measurement": "normalized growth", "setting": "locus YNL161W, strain CBK1, stronger effect = lower value", "result": 0.972}, {"measurement": "normalized growth", "setting": "locus YNL183C, strain NPR1, stronger effect = lower value", "result": 0.942}, {"measurement": "normalized growth", "setting": "locus YNL207W, strain RIO2, stronger effect = lower value", "result": 0.974}, {"measurement": "normalized growth", "setting": "locus YNL222W, strain SSU72, stronger effect = lower value", "result": 0.949}, {"measurement": "normalized growth", "setting": "locus YNL307C, strain MCK1 (second series), stronger effect = lower value", "result": 0.881}, {"measurement": "normalized growth", "setting": "locus YOL078W, strain AVO1, stronger effect = lower value", "result": 0.974}, {"measurement": "normalized growth", "setting": "locus YOL136C, strain PFK27, stronger effect = lower value", "result": 0.88}, {"measurement": "normalized growth", "setting": "locus YOR061W, strain CKA2, stronger effect = lower value", "result": 0.918}, {"measurement": "normalized growth", "setting": "locus YOR119C, strain RIO1, stronger effect = lower value", "result": 0.932}, {"measurement": "normalized growth", "setting": "locus YOR231W, strain MKK1, stronger effect = lower value", "result": 0.823}, {"measurement": "normalized growth", "setting": "locus YOR329C, strain SCD5, stronger effect = lower value", "result": 0.977}, {"measurement": "normalized growth", "setting": "locus YPL031C, strain PHO85, stronger effect = lower value", "result": 0.891}, {"measurement": "normalized growth", "setting": "locus YPL153C, strain RAD53, stronger effect = lower value", "result": 0.91}, {"measurement": "normalized growth", "setting": "locus YPL204W, strain HRR25, stronger effect = lower value", "result": 0.899}, {"measurement": "normalized growth", "setting": "locus YPL209C, strain IPL1, stronger effect = lower value", "result": 0.974}, {"measurement": "normalized growth", "setting": "locus YPL256C, strain CLN2, stronger effect = lower value", "result": "0.8 (active)"}, {"measurement": "normalized growth", "setting": "locus YPR025C, strain CCL1, stronger effect = lower value", "result": 0.981}, {"measurement": "normalized growth", "setting": "locus YPR106W, strain ISR1, stronger effect = lower value", "result": 0.958}, {"measurement": "normalized growth", "setting": "locus YPR111W, strain DBF20, stronger effect = lower value", "result": 0.94}, {"measurement": "normalized growth", "setting": "strain NNK1, stronger effect = lower value", "result": 0.962}, {"measurement": "normalized growth", "setting": "strain TSCII, stronger effect = lower value", "result": 0.96}]}
